Source: PubChem BioAssay (National Center for Advancing Translational Sciences (NCATS))
Sampled rows, rich in hits. Any-hit rate of the full collection: about 11%.
PLK1 PBD inh: inhibitors of human PLK1 polo-box domain binding; Plk1 PBD binding of FITC phosphopeptide, fluorescence polarization; Potency, µM, for inactives: max response, negative = inhibition, hits mostly inhibitors; 360,000 compounds, 2.8% hits; further: series mostly up to about 57 µM; on the % scale 0 is the no-effect control and ±100 the full control effect; nearly all actives have a fitted effect of over 65% in size
Target sequence (P53350 whole entry, looked up, the tested form may be a part): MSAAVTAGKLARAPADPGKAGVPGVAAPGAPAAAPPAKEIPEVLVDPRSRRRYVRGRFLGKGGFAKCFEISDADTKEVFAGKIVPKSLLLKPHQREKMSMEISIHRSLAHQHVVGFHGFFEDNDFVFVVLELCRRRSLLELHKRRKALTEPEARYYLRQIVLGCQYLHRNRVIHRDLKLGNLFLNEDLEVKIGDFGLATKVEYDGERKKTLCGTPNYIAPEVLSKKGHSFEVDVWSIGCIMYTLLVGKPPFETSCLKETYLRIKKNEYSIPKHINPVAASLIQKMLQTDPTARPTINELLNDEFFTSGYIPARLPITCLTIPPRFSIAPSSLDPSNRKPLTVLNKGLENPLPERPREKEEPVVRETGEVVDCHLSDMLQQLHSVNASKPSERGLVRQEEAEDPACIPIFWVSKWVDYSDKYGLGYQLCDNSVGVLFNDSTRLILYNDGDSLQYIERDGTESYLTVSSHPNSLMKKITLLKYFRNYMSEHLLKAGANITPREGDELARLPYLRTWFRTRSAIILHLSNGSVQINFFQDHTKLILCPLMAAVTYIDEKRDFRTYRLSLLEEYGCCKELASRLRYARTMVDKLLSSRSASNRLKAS
BAZ2B block: BAZ2B (human) inhibition; Q9UIF8; AlphaScreen BAZ2B-H3K14Ac peptide displacement; Potency, µM (series often up to 114 µM), without a hit: at the top dose activity change, negative = inhibition, hits mostly inhibitors; 360,000 compounds, 4.4% hits; AID 504333; further: on the % scale 0 is the no-effect control and ±100 the full control effect; nearly all actives have a fitted effect of over 60% in size
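Compounds, titrated to a top concentration of 110 uM, were incubated 30 min at room temperature with preformed BAZ2B/acetyl-K14 H3 peptide complex (50 nM each). Proximity signal was measured by AlphaScreen after 20 min with beads.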
JMJD2A Tudor: JMJD2A Tudor domain (human) inhibition; AlphaScreen JMJD2A-Tudor / H3K4me3 peptide binding; Potency, µM (titrated, usually from 114 µM), without a hit: top-dose activity change, negative = inhibition, actives largely listed as inhibitors; AID 504339; O75164; 390,000 compounds, 4.4% hits; further: on the % scale 0 is the no-effect control and ±100 the full control effect; nearly all actives have a fitted effect of over 50% in size
HP1b chromo inh: blocks HP1-beta chromodomain binding to methylated histone tails; 390,000 compounds, 0.56% hits; P83916; AlphaScreen HP1-beta / biotin-H3K9me3 peptide binding; Potency, µM (series often up to 114 µM), without a hit: at the top dose activity change, negative = inhibition, usual class: inhibitors; further: nearly all actives have a fitted effect of over 70% in size
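HP1-beta protein (50 nM final) preincubated 30 min at room temperature with biotinylated H3(1-18)K9me3 peptide (50 nM) in PBS pH 7.4, 0.01% Tween-20, then compound added for 30 min. AlphaScreen streptavidin donor/nickel chelate acceptor beads (10 ug/mL final), 30 min dark, luminescence read.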
G9a block: inhibitors of human histone lysine methyltransferase G9a | Q96KQ7 | G9a H3K9 monomethylation, AlphaScreen, 2 h | Potency, µM (titrated, usually from 102 µM), for the others: top-dose activity, negative = inhibition, hits mostly inhibitors | 350,000 compounds, 8.8% hits | AID 504332; further: on the % scale 0 is the no-effect control and ±100 the full control effect; nearly all actives have a fitted effect of over 75% in size
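Quantitative HTS format: methyltransferase activity on a biotin-tagged H3K9 peptide is measured by AlphaScreen, using a rabbit anti-monomethyl-H3K9 antibody with streptavidin donor and anti-IgG acceptor beads. Final levels are 20 nM enzyme, 500 nM peptide, 20 uM SAM; 2 h RT.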
VDR inh: vitamin D3 receptor (human) inhibition. VDR-SRC2-3 peptide fluorescence polarization, 2 h. Potency, µM, for the others: max response, negative = inhibition, usual class: inhibitors. 400,000 compounds, 0.93% hits. P11473; further: on the % scale 0 is the no-effect control and ±100 the full control effect
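VDR–SRC2-3 interaction, FP format. Cmpds 23 nl via pintool, brief spin, 2 h ambient incubation.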
An asterisk follows results filed as active; ? = inconclusive; / = no result given; [ ] = another dose, or the depositor's remark. The call rests on the fitted dose curve; in most records, active means well fitted curve in the direction sought with a large enough effect; inconclusive means small, poorly fitted or top-dose-only effect, or another doubt; inactive means no such curve, though single readings can be large; an effect the other way counts as inactive or inconclusive. Potency means the concentration at half of the fitted maximal effect.

SMILES	PLK1 PBD inh	BAZ2B block	JMJD2A Tudor	HP1b chromo inh	G9a block	VDR inh
COc1ccccc1N1CCN(Cc2ccc(Cl)cc2Cl)CC1	-3.1%	?	22.4µM*	?	22.4µM*	9.4%
COc1cc(C2c3cc4c(cc3CC3COC(=O)C32)OCO4)cc(OC)c1O (centres undefined)	-12.0%	/	89.1µM*	10.7%	/	-2.1%
Cc1ccc2c(c1)CC1(CN2C)C(=O)NC(=O)N(c2cccc(C)c2C)C1=O (centres undefined)	-23.8%	-2.3%	-15.2%	49.1%	7.94µM*	-16.9%
COc1ccccc1N1CCN(Cc2ccc(F)cc2)CC1	0.1%	-11.3%	-20.1%	27.0%	-33.7%	0.2%
CCCn1c(C)c(C(=O)c2ccc3ccccc3c2)c2ccccc21	/	/	/	/	-4.1%[59 µM]	-3.1%
NC(Cn1ccc(=O)[nH]c1=O)C(=O)O (centres undefined)	/	/	/	/	11.0%[12.7 µM]	/
Clc1ccc(CCNCc2ccncc2)c(Cl)c1	-8.6%	50.1µM*	31.6µM*	-5.8%	3.98µM*	-10.6%
O=C1NC(=O)N(Cc2ccccc2)C(=O)/C1=C\N1CCCc2ccccc21	-20.0%	-33.2%	-31.8%	15.0%	?	35.5µM*
CCOc1ccccc1OCCCCN1CCCC1	0.3%	?	31.6µM*	?	?	-5.1%
CC(C)C[C@H](NC(=O)[C@H](Cc1ccccc1)NC(=O)CNC(=O)[C@@H](COC(C)(C)C)NC(=O)[C@@H](N)Cc1ccc(O)cc1)C(=O)N[C@H](C(=O)O)[C@@H](C)OC(C)(C)C	/	/	/	/	/	6.3%
CCOC(=O)c1cc(C)sc1/N=C/C1C(=O)NC(=S)NC1=O	5.32µM*	-33.4%	?	-16.0%	39.8µM*	?
C=CCN1C(=O)NC(=O)/C(=C/c2cccn2C)C1=O	29.9µM*	1.1%[57.1 µM]	-16.9%	17.2%	50.1µM*	9.1%
O=C1C=CC(=O)c2c1ccc1c2ccc2ccccc21	/	/	/	/	5.01µM*	3.16µM*
COc1ccc2c(c1)NP(=S)(Oc1ccccc1)N2 (centres undefined)	15µM*	?	?	?	7.08µM*	?
Nc1ccc2ccc3cccc[n+]3c2c1	0.67µM*	-7.4%	-34.1%	4.2%	35.5µM*	-12.6%
Cc1cc(N(CCCl)CCCl)ccc1/C=N/N=C(\N)c1cnccn1	-4.8%	/	14.1µM*	?	/	13.2%
Oc1cn2c(n1)Nc1ccc(Cl)c(Cl)c1C2	/	/	/	/	?	5.6%
CN(C)c1ccc(P(=O)(OC2CCCCC2)C(Nc2ccccc2)c2cccnc2)cc1 (centres undefined)	-1.6%	39.8µM*	-20.8%	-16.8%	/	-14.4%
COc1ccc(OCCOc2cccc(C=C3C(=O)NC(=O)NC3=O)c2)cc1	/	-36.0%	/	/	?	/
CN(C)C(=O)Oc1ccc(C(=O)c2ccccc2)cc1	-0.5%	3.8%	-4.2%	24.7%	16.2%[59 µM]	-9.4%
O=C1NC(=O)N(c2ccccc2F)C(=O)/C1=C/c1cn(CC(=O)N2CCOCC2)c2ccccc12	4.74µM*	-0.5%	-0.4%	39.5%	15.8µM*	?
CN(C)c1ccc(CNC(=O)Cn2c(=O)oc3cc(S(=O)(=O)N4CCCCCC4)ccc32)cc1	/	25.1µM*	?	-33.2%	11.2µM*	4.6%
Cc1cc(/C=C2\C(=O)NC(=O)N(c3ccccc3F)C2=O)c(C)n1-c1cc(C(=O)O)cc(C(=O)O)c1	?	28.2µM*	11.2µM*	12.6µM*	10µM*	-29.0%
[N-]=[N+]=CC(=O)OC[C@H](N)C(=O)O	-4.7%	3.7%	31.6µM*	29.1%	14.8%	21.6%
OC(CNC1CCCCCCC1)c1ccccc1 (centres undefined)	/	?	/	/	14.1µM*	/
O=c1[nH]c(=S)[nH]c(O)c1N=Nc1ccc2c(c1)OCO2	16.4%	-29.0%	-9.0%	24.2%	?	-8.9%
N[C@@H](Cn1ccc(=O)[nH]c1=O)C(=O)O	/	/	/	/	1.5µM*	-2.0%
O=C(O)CCC(CP(=O)(O)O)C(=O)O (centres undefined)	/	/	/	/	/	21.8%
